Experimental data published in PubChem BioAssay AID624040 (The Scripps Research Institute Molecular Screening Center, 2012).
Values joined by “and” are separate entries in the source; they are usually repeats but may differ in a detail not shown here. Equal entries are not always repeated. Among all 360,000 compounds or so, about 2,100 (0.58%) were called active.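 The calls were made as follows: active = inhibition above a per-plate cutoff, the mean of that plate's test compounds plus 3 SD (cut at about 27% in these data); inactive = the rest.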 What follows is part of a selection rich in actives, with near analogues and random picks from the rest. More than one record can exist for a structure, and the calls need not agree.

What follows are molecules tested against Muscarinic acetylcholine receptor M5 (Homo sapiens) (UniProt P08912) (assay: human M5 muscarinic receptor antagonists, primary screen, CHO cells, Fluo-8 calcium fluorescence (AID 624040;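 also: 0% = acetylcholine EC80 with DMSO and 100% = DMSO without agonist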)). Conditions: CHO-hM5 cells, ACh EC80, at 3 µM, stronger effect = higher value.
Sequence of Muscarinic acetylcholine receptor M5 (Homo sapiens) (P08912 whole entry, looked up): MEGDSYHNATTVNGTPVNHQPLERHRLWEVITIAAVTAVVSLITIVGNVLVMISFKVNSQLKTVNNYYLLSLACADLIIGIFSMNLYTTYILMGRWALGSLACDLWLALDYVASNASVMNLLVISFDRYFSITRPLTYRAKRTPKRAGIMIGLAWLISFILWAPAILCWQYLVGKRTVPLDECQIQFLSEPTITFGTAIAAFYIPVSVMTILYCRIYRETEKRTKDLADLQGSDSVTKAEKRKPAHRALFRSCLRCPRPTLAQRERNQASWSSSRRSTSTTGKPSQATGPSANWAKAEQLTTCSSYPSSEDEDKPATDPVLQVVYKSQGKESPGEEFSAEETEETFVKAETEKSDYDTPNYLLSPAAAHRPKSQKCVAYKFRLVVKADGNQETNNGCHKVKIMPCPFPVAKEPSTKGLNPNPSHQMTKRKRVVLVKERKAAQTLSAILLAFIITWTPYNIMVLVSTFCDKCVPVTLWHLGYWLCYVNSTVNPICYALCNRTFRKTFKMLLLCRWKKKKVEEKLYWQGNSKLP
O=C(NCc1ccco1)C(c1ccncc1)N(C(=O)Cn1nnc2ccccc21)c1ccccc1 (configuration not stated) was tested, and the inhibition was 9.94% (inactive). CCN(CC)C(=O)C1CCC(C)(C(=O)O)C1(C)C (configuration not stated) was tested, and the inhibition was 8.62% (inactive). In the case of CCCCN(C(=O)C(CCSC)N1C(=O)c2ccccc2C1=O)c1c(N)n(CCC)c(=O)[nH]c1=O (configuration not stated), the inhibition is reported as -3.24% (inactive). CN(C)CCNc1ccc(-c2n[nH]c(=O)c3ccccc23)cc1[N+](=O)[O-] was tested, and the inhibition was 5.87% (inactive). For CC(C)(C)NC(=O)NC(=O)COC(=O)CCC1CCCCC1, the inhibition was -5.64% (inactive). In the case of O=C1C2C3C=CC(C3)C2C(=O)N1c1ccc(-c2nc3ccccc3c(=O)o2)cc1 (configuration not stated), the inhibition is reported as -6.13% (inactive). With CCOC(=O)C1=NN(c2ccc(Cl)cc2)/C(=C/C2=NCCc3cc(OC)c(OC)cc32)S1 the inhibition was -2.43% (inactive). In the case of O=C(COc1ncnc2ccccc12)NC(=O)NCc1ccccc1, the inhibition is reported as 6.01% (inactive). O=C(NCc1ccccc1CN1CCCC1)C1CCN(S(=O)(=O)c2ccc(Cl)cc2)CC1 was tested, and the inhibition was 1.2% (inactive). In the case of COC(=O)/C(C#N)=C/c1occc1C, the inhibition is reported as 2.54% (inactive). Cc1ccc(NC(=O)c2cc([N+](=O)[O-])ccc2Cl)c(O)c1 was tested, and the inhibition was 1.06% (inactive). COc1ccc(OCCNS(=O)(=O)Cc2ccccc2)cc1 was tested, and the inhibition was 4.63% (inactive). CCO[C@H]1OC(C(=O)O)=C[C@@H](C2CCCCC2)[C@@H]1CCCO was tested, and the inhibition was 9.63% (inactive). CCN(CC)S(=O)(=O)c1ccc2nc(CSc3nnnn3-c3ccc(O)cc3)[nH]c2c1 was tested, and the inhibition was 10.1% (inactive). In the case of O=C(Cc1ccc(S(=O)(=O)N2CCOCC2)s1)N1CCN(c2ccc(C(F)(F)F)cc2[N+](=O)[O-])CC1, the inhibition is reported as 17.4% (inactive). In the case of C[C@H](NC(=O)c1[nH]cnc1C(=O)Nc1nccs1)c1ccccc1, the inhibition is reported as 11.9% (inactive). In the case of CCC(=O)N1CCN=C1SCc1ccc(F)cc1, the inhibition is reported as 5.93% (inactive). For CO/N=C(\C(=O)N[C@@H]1C(=O)N2C(C(=O)O)=C(COC(C)=O)CS[C@H]12)c1csc(N)n1 (stereo in doubt), the inhibition was 0.17% (inactive) and 51.3% (active) and 30.6% (active). For CCN(CC)c1ccc(NC(=O)CN2CCN(c3ccccn3)CC2)cc1, the inhibition was 1.09% (inactive). For Cc1cc(C(F)(F)F)nn1CC(=O)N1CCCC1, the inhibition was -0.38% (inactive). Cc1cccc(C)c1NC(=O)C(c1ccc(C(F)(F)F)cc1)n1c(=O)c(-c2ccco2)nc2ccccc21 (configuration not stated) was tested, and the inhibition was -5.75% (inactive). In the case of COc1cccc(-n2c(N)cc(=O)nc2SCC(=O)Nc2cc(C)on2)c1, the inhibition is reported as -11.3% (inactive). For CCc1noc(C)c1C(=O)Oc1ccc(N(C)S(=O)(=O)c2ccc(C)c(C)c2)cc1, the inhibition was 11.9% (inactive). In the case of CCOc1ccc(-n2c(SCC(=O)NC3CCS(=O)(=O)C3)nnc2-c2cccnc2)cc1 (configuration not stated), the inhibition is reported as 0.02% (inactive). With CCCCn1nnnc1C(c1ccccc1)N1CCN(c2ccccc2OC)CC1 (configuration not stated) the inhibition was 2.03% (inactive). For C[C@H](CO)N1C[C@H](C)[C@@H](CN(C)S(=O)(=O)c2ccc(F)cc2)OCc2cnnn2CCCC1=O, the inhibition was -6.37% (inactive). N#CC1(Nc2ccc3c4c(cccc24)CC3)CCCCC1 was tested, and the inhibition was 40.5% (active). COc1ccc(NC(=O)CC2C(=O)NC3CCCCC3N2C(=O)c2ccc(F)cc2)cc1 (configuration not stated) was tested, and the inhibition was 23.2% (inactive). In the case of Cc1ccc(NC(=O)OCCNC(=O)c2ccncc2)cc1, the inhibition is reported as 50% (active). O=C(NCc1ccccc1)C1=C[C@@H](C2CCCCC2)C[C@@H](OCc2ccc(CO)cc2)O1 was tested, and the inhibition was 15.6% (inactive). For CC(=O)N1CC(C)c2scc(C)[n+]2-c2ccccc21 (configuration not stated), the inhibition was -1.76% (inactive). COc1ccc(CC(=O)Nc2nc(-c3ccc(F)c(F)c3)cs2)cc1OC was tested, and the inhibition was 32.4% (active). CC1(C)CC(N2CCN(C(c3ccccc3)c3ccccc3)CC2)=CC(=[N+]2CCCCC2)C1 was tested, and the inhibition was 31.9% (active). For Cc1ccc(C(=O)C[n+]2cc(-c3ccccc3)n3c2CCCCC3)cc1, the inhibition was 4.95% (inactive) and 0.73% (inactive). With Cc1cc(C(=O)N2CCN(c3ccccn3)CC2)c(C)o1 the inhibition was -9.14% (inactive). In the case of O=S(=O)(NCCCc1ccccc1)c1ccc(Br)cc1, the inhibition is reported as 6.97% (inactive). For COc1ccccc1NC(=O)CSc1nnc(-c2ccoc2C)n1CCc1ccccc1, the inhibition was 6.68% (inactive). With CCN(CC)S(=O)(=O)c1ccc(N(C)CCc2ccc(OC)c(OC)c2)nc1 the inhibition was 3.43% (inactive). In the case of CN(C)C(CNC(=O)c1cccc(S(=O)(=O)Nc2ccc(Br)cc2)c1)c1ccco1 (configuration not stated), the inhibition is reported as 4.75% (inactive). For Cc1nc2ccccc2cc1OCc1ccc(F)cc1, the inhibition was 47.8% (active). Cc1ccc(-c2noc(CNC(=O)c3ccoc3C)n2)cc1 was tested, and the inhibition was 12.7% (inactive). In the case of COc1ccc(CN(C)C(=O)Cc2c[nH]c3ccccc23)c(OC)c1OC, the inhibition is reported as 1.21% (inactive). CC(C)S(=O)(=O)c1csc(NC(=O)Nc2ccc(Cl)cc2)c1Cl was tested, and the inhibition was 37.3% (active). In the case of COc1ccccc1NC(=S)N1CCN(C(c2ccccc2)c2ccccc2)CC1, the inhibition is reported as 32.8% (active). COc1ccccc1OCCNC(=O)CCNC(=O)c1ccccc1Cl was tested, and the inhibition was 17.2% (inactive). CN(c1ccccc1)S(=O)(=O)c1cccc(C(=O)NNC(=O)c2ccncc2)c1 was tested, and the inhibition was 1.22% (inactive). With CC(=O)Nc1ccc(NC(=O)C(C)OC(=O)C2CC(=O)N(CCc3ccccc3)C2)cc1 (configuration not stated) the inhibition was 7.46% (inactive).
